# Source: PubChem BioAssay (NCATS)
# Records with an inconclusive call do not appear. The source made the active and inactive calls. Calls follow the shape of the dose curve; as a rule, active = well fitted cell-killing curve with a large enough effect; inconclusive = small, poorly fitted or top-dose-only effect; inactive = no such curve, though single readings can be large or run the other way.
# Test: Quantitative High-Throughput drug screen in 47 multiple myeloma cell lines against the NCATS MIPE library collection: NCIH929_DSMZ cell viability assay (AID 1918978); also: nearly all actives have a fitted effect of over 35% in size
# Conditions: NCI-H929 myeloma viability, CellTiter-Glo ATP, 48 h; series mostly up to 45.8 µM
# From the text: PI: Beverly A. Mock Ph.D.
# Laboratory of Cancer Biology and Genetics,
# Center for Cancer Research, National Cancer Institute,
# National Institute of Health, Bethesda, Maryland
# Drug resistance and disease progression are common in multiple myeloma (MM) patients, underscoring the need for new therapeutic combinations. […] We hypothesized that effective combinations would reduce MYC expression and enhance p16 activity. […] These preclinical data identify potentially useful drug combinations for evaluation in drug-resistant MM and reveal potential mechanisms of combined drug sensitivity.
# Described herein is the primary MIPE qHTS used to cherrypick compounds. Validated compounds were then further tested for potential synergistic activiy.
# [1] Peat TJ, Gaikwad SM, Dubois W, Gyabaah-Kessie N, Zhang S, Gorjifard S, Phyo Z, Andres M, Hughitt VK, Simpson RM, Miller MA, Girvin AT, Taylor A, Williams D, D'Antonio N, Zhang Y, Rajagopalan A, Flietner E, Wilson K, Zhang X, Shinn P, Klumpp-Thomas C, McKnight C, Itkin Z, Chen L, Kazandijian D, Zhang J, Michalowski AM, Simmons JK, Keats J, Thomas CJ, Mock BA. Drug combinations identified by high-throughput screening promote cell cycle transition and upregulate Smad pathways in myeloma. Cancer Lett. 2023 Aug 1;568:216284. doi: 10.1016/j.canlet.2023.216284. Epub 2023 Jun 24. PMID: 37356470; PMCID: PMC10408729.
# SEQUENCE No. (e.g., 1, 2, 3, etc.); […] (e.g., Cells, Incubation, Reagent, etc.); VALUE and DESCRIPTION.
# 1; Cells; 5 uL; white, solid bottom 1536-well Greiner assay plate.
# 2; Compounds; 23 nL; Kalypsis pin tool (Wako USA) equipped with a 1536-well pin head to transfer to the assay plates.
# 3; Incubation; 48 hours; 37C incubation.
# 4; Reagent;5uL; CellTiter Glo (Promega).
# 5; Detector; 425V; Luminescence; Viewlux PerkinElmer.
# NOTES (numbers refer to Sequence numbers above)
# 1. The cell-based screening methods employed in this study were like those previously published. Briefly, the corresponding myeloma cell lines were screened in 1,536-well plates with 500 cells, 5-uL per well for inhibition of cell viability (assessed by measuring ATP levels with CellTiterGlo).
# 2. NCATS MIPE 4.0 library of approved and investigational drugs were added using the Kalypsis pin tool. Wells treated with DMSO only for 100% viability and media only for 0% viability were used as controls.
# 3. The assay plates were covered and incubated for 48 hours in a 37C, 5% CO2 incubator with controlled humidity.
# 4. After 48 hours, CellTilter-GloTM luminescent substrate mix (Promega) reagent was added to the assay plate and plates we incubated for 5 min at room temperature.
# 5. Signal was measured as median relative luminescence units on a ViewLux (PerkinElmer) multiplate reader.
# [1] Heske CM, Davis MI, Baumgart JT, Wilson K, Gormally MV, Chen L, Zhang X, Ceribelli M, Duveau DY, Guha R, Ferrer M, Arnaldez FI, Ji J, Tran HL, Zhang Y, Mendoza A, Helman LJ, Thomas CJ. Matrix Screen Identifies Synergistic Combination of PARP Inhibitors and Nicotinamide Phosphoribosyltransferase (NAMPT) Inhibitors in Ewing Sarcoma. Clin Cancer Res. 2017 Dec 1;23(23):7301-7311. doi: 10.1158/1078-0432.CCR-17-1121. Epub 2017 Sep 12. PMID: 28899971; PMCID: PMC6636827.
# Potency is read from the fitted curve at half-maximal effect.
row,Compound,Potency
1,CCOC(=O)N1CCN([N+]([O-])=NOc2cc(ON=[N+]([O-])N3CCN(C(=O)OCC)CC3)c([N+](=O)[O-])cc2[N+](=O)[O-])CC1,2.64 µM (active)
2,Cc1nc(C(=O)NCC(=O)O)c(O)c2ccc(Oc3ccccc3)cc12,inactive
3,CC1CCN(c2cc(N3CCN(C)CC3)ccc2NC(=O)c2cc(C#N)c[nH]2)CC1,inactive
4,c1cc(OCCN2CCCCC2)cc(-c2n[nH]c3ccc(-c4ncn[nH]4)cc23)c1,8.33 µM (active)
5,Cc1cnc(Nc2cccc(CN3CCOCC3)c2)nc1Nc1cccc(S(=O)(=O)NC(C)(C)C)c1,1.87 µM (active)
6,CN(C)c1nc(Cc2ccc(NC(=O)c3ccc(C(F)(F)F)cc3)cc2)nc(N(C)C)c1CC(=O)O,inactive
7,Nc1ccn([C@@H]2O[C@H](CO)[C@@H](O)[C@H]2O)c(=O)n1,inactive
8,C[C@H]1O[C@@H](n2cc(F)c(=O)[nH]c2=O)[C@H](O)[C@H]1O,inactive
9,C[C@]12CC[C@@H]3c4ccc(O)cc4CC[C@H]3[C@H]1[C@@H](O)[C@@H](O)[C@H]2O,inactive
10,O=C(O)Cc1cccc(OCCCN(Cc2cccc(C(F)(F)F)c2Cl)CC(c2ccccc2)c2ccccc2)c1,18.7 µM (active)
11,CCC=CC[C@H]1C(=O)CC[C@@H]1CC(=O)OC,inactive
12,CC(C)CNc1ccnc(NCc2csc(-c3ccccc3)n2)n1,20.9 µM (active)
13,CN(C)c1ccc(-c2nc3ncc(Cl)c(N4CCN(CC(=O)Nc5nccs5)CC4)c3[nH]2)cc1,inactive
14,CC[C@H](C)C(=O)O[C@H]1C[C@H](O)C=C2C=C[C@H](C)[C@H](CC[C@@H](O)C[C@@H](O)CC(=O)O)[C@H]21,inactive
15,O=C(NCCCCN1CCOCC1)c1cc2ccccc2o1,inactive
16,CC(=O)NCCC(=O)N[C@@H](CCC(N)=O)C(=O)N[C@@H](CO)C(=O)N[C@@H](CCC(N)=O)C(=O)N[C@@H](CCC(N)=O)C(=O)N[C@H](C(=O)N[C@@H](Cc1ccccc1)C(=O)N[C@]1(C)CCCCCCC=CCCC[C@@](C)(C(=O)N[C@@H](CCC(N)=O)C(=O)N[C@@H](CC(N)=O)C(N)=O)NC(=O)[C@H](CC(C)C)NC(=O)[C@H](CC(C)C)NC(=O)[C@@H](CCCNC(=N)N)NC(=O)[C@H](Cc2c[nH]c3ccccc23)NC(=O)[C@H](CC(C)C)NC(=O)[C@H](CC(N)=O)NC1=O)[C@H](C)O,23.5 µM (active)
17,CN1C(=O)C(Cc2c[nH]c3ccccc23)NC1=S (stereo not given),inactive
18,C[C@@]1(c2cc(-c3cncnc3)c(F)cc2F)CCSC(N)=N1,2.96 µM (active)
19,COC(=O)N1CCN(Cc2cccc(NC(=O)Nc3ccc(C)nc3)c2F)CC1,inactive
20,CN1CCN(c2cccc(Nc3nc4c(-c5ccc(S(C)(=O)=O)cc5)cccn4n3)c2)CC1,2.64 µM (active)

row,Compound,Potency
1,Cc1ccc(S(=O)(=O)Nc2nc3ccccc3nc2Nc2ccc3nsnc3c2)cc1,7.24 µM (active)
2,COc1ccc2c(c1)CC[C@H]1[C@@H]2CC[C@]2(C)[C@@H](NCCCCCCN3C(=O)C=CC3=O)CC[C@H]12,inactive
3,CC(=O)OCC(=O)[C@@]1(O)CC[C@H]2[C@@H]3CCC4=CC(=O)C=C[C@]4(C)[C@@H]3[C@@H](O)C[C@@]21C,0.187 µM (active)
4,FC(F)(F)c1ccc(C=Cc2nc(COc3ccc(CCCCn4ccnn4)cc3)co2)cc1,0.0235 µM (active)
5,CNc1nc(-c2ccc3c(N)n[nH]c3c2)cc(N2C[C@@H](C(=O)NC3CCCCC3)CC[C@@H]2C)n1,1.18 µM (active)
6,N#CC(c1ccc(Cl)cc1)c1c(Cl)cc(-n2ncc(=O)[nH]c2=O)cc1Cl (stereo not given),18.7 µM (active)
7,COc1ccc2nc3cc(Cl)ccc3c(Nc3cc(CN4CCCC4)c(O)c(CN4CCCC4)c3)c2n1,18.7 µM (active)
8,COc1ccc(-c2cc3nccn3c(Nc3ncccc3C(N)=O)n2)cc1OC,0.935 µM (active)
9,COc1c(C)cnc(Cn2cnc3c(Cl)nc(N)nc32)c1C,0.187 µM (active)
10,O=C(C=Cc1ccc(O)cc1)c1ccc(O)cc1O,16.6 µM (active)
11,Cc1ccccc1C(C(=O)NC1CCCCC1)N(C(=O)CNc1ccc(C#N)cc1)c1cccc(F)c1 (stereo not given),inactive
12,O=c1[nH]c(=O)n([C@H]2C[C@@H](O)[C@@H](CO)O2)cc1I,inactive
13,CN1CCC(COc2cnc(-c3cccc(Cn4nc(-c5cccc(C#N)c5)ccc4=O)c3)nc2)CC1,0.0526 µM (active)
14,C[C@]12CCC3=C4CCC(=O)C=C4CC[C@@H]3[C@H]1CC[C@@]2(O)CC#N,inactive
15,Cc1ccccc1C(=O)c1ccc(Nc2ccc(Br)cc2N)cc1Cl,23.5 µM (active)
16,Cc1cc(-c2ncc(CC(=O)Nc3ccc(-c4cnccn4)cn3)cc2C)ccn1,20.9 µM (active)
17,COC1CCC(C(=O)c2ccc3nc4c(cc3c2)CCCO4)CC1 (stereo not given),23.5 µM (active)
18,Clc1ccc(C2(c3ccc(-c4cn[nH]c4)cc3)CCNCC2)cc1,2.96 µM (active)
19,CCC[C@H](Nc1nc(-c2ccc(NC(=O)NCC)c(OC)c2)ncc1C)c1cccnc1,0.0074 µM (active)
20,Cc1ccc(C2=Nc3ccc(Cl)cc3OC2)cc1,inactive
